Common to all, as to details: concentration: 1 μM,replicates: in singlicate; n = 1
The subject of test [1] is TNNI3K.
Test [2] concerns T1, TRKA.
T1 construct: gene NTRK1

In test [3] the test system is TRKB.
Test [4] has as its system T2, TRKC.
T2 construct: gene NTRK3

Test [5] relates to TRPM6.
Test [6] relates to TSSK1B.
The subject of test [7] is TSSK3.
The subject of test [8] is TTK.
The subject of test [9] is TXK.
Test [10] has as its system TYK2(JH1domain-catalytic).
In test [11] the test system is TYK2(JH2domain-pseudokinase).
For test [12], the system named is TYRO3.
Test [13] relates to ULK1.
Test [14] deals with ULK2.
For test [15], the system named is ULK3.
Test [16] has as its system T3, VEGFR2.
T3 construct: gene KDR

Test [17] concerns T4, VPS34.
T4 construct: gene PIK3C3

The test system of test [18] is VRK2.
The test system of test [19] is WEE1.
In test [20] the test system is WEE2.
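Note: KINOMEscan kinase panel screen.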

As to `Cl.Cl.Nc1nc(-c2ccc3c(N)n[nH]c3c2)cc(N2CCCC(NC(=O)c3ccccc3)C2)n1` (stereo not drawn) [GSK2286775], the “%Inh” value in [1] was found to be 0%; in test [2] it was 0%; in [3], 0%; in test [4], 0%; in [5], 46%; in [6], 13%. Further, the “%Inh” value in test [7] is reported as 10%; in [8] it was 0%; in test [9] it was 100%; in test [10], 0%; in test [11], 38%; in test [12], 0%. The “%Inh” value in [13] is listed as 11%; in [14], 2%; in test [15] it was 36%; in test [16], 9%; in test [17], 0%; in test [18], 0%. In addition, the “%Inh” value in test [19] is recorded as 18%; in [20], 0%.

In the case of `O=C(NCCNc1ccnc(NCc2ccc(F)cc2)n1)c1cc2ccccc2s1` [GSK1379944], the “%Inh” value turned out to be 69% in test [1]; 0% in test [2]; 0% in test [3]; 22% in test [4]; 1% in test [5]; 16% in test [6]. For the same compound, the “%Inh” value in [7] came out at 4%; in test [8], 0%; in test [9] it was 11%; in [10], 2%; in test [11] it was 10%; in [12] it was 4%. Further, the “%Inh” value in test [13] is given as 3%; in test [14], 0%; in [15] it was 0%; in test [16] it was 0%; in test [17], 0%; in test [18], 0%. Moreover, the entries for the “%Inh” value in test [19] and in test [20] were 3% and 19%, respectively.

`CCN(CC)CCOc1ccc(Nc2ncc3cc(-c4c(Cl)cccc4Cl)c(=O)n(C)c3n2)cc1` [SB-601273]: the “%Inh” value in test [1] was 100%; in test [2], 100%; in [3] it was 43%; in test [4], 92.9%; in [5], 48%; in test [6], 56%. The “%Inh” value amounted to 24% in test [7]; 59% in test [8]; 99.5% in test [9]; 96.7% in [10]; 25% in [11]; 100% in [12]. In addition, the “%Inh” value in test [13] is reported as 92.4%; in test [14], 95.2%; in test [15], 59%; in [16], 97.6%; in [17] it was 44%; in test [18], 46%. Besides, the “%Inh” value in test [19] turned out to be 99.9%; in [20], 99.7%.

Turning to `Cc1cc(C(=O)Nc2ccc(Oc3ccc4nc(NC(=O)C5CC5)cn4n3)cc2)nn1-c1ccccc1`, the “%Inh” value in test [1] came out at 14%; in test [2] it was 100%; in test [3], 64%; in test [4], 12%; in [5], 0%; in [6], 0%. Besides, the “%Inh” value in [7] was found to be 0%; in test [8], 26%; in test [9] it was 22%; in [10], 15%; in test [11] it was 0%; in [12], 37%. The “%Inh” value in [13] was 0%; in test [14], 0%; in [15], 0%; in test [17] it was 0%; in test [18] it was 0%; in test [19], 15%. Further, the “%Inh” value in test [20] is on record as 7%.

As to `Cc1n[nH]c2ccc(-c3cc(OC[C@@H](N)Cc4ccccc4)cnc3-c3ccoc3)cc12.O=C(O)C(F)(F)F.O=C(O)C(F)(F)F` [GSK507358], the “%Inh” value in [1] is given as 0%; in test [2], 0%; in test [3], 0%; in test [4], 15%; in test [5] it was 0%; in [6] it was 0%. Further, the “%Inh” value turned out to be 6% in test [7]; 0% in test [8]; 0% in [9]; 7% in test [10]; 19% in test [11]; 0% in [12]. The “%Inh” value is given as 0% in test [13]; 8% in test [14]; 22% in test [15]; 0% in [16]; 0% in [17]; 33% in [18]. The “%Inh” value stood at 35% in [19] and 15% in test [20].

With `Cl.Oc1cc(-c2nc(-c3ccccc3)[nH]c2-c2ccncc2)ccc1Cl` [SB-386023], the “%Inh” value came to 14% in [1]; 19% in [2]; 6% in test [3]; 12% in [4]; 23% in [5]; 0% in test [6]. Also, the “%Inh” value is reported as 0% in test [7]; 29% in test [8]; 42% in test [9]; 0% in test [10]; 0% in test [11]; 58% in test [12]. In addition, the “%Inh” value is 7% in test [13]; 25% in [14]; 25% in test [15]; 20% in [16]; 14% in test [17]; 0% in test [18]. Further, the “%Inh” value in [19] came to 0%; in test [20], 11%.

For the compound `CCn1c(-c2nonc2N)nc2c(C#CC(C)(C)O)nc(OCCN)cc21.Cl.Cl` [GSK902056], the “%Inh” value in test [1] is 0%; in test [2], 0%; in [3], 0%; in test [4], 0%; in test [5] it was 0%; in test [6], 23%. Moreover, the “%Inh” value in test [7] stood at 85%; in test [8], 0%; in [9], 36%; in test [10], 17%; in [11], 9%; in test [12], 0%. Besides, the “%Inh” value in test [13] came out at 33%; in test [14] it was 0%; in test [15], 13%; in [16], 0%; in test [17] it was 0%; in test [18], 0%. The “%Inh” value worked out at 6% in test [19] and 15% in test [20].

For the compound `C=CC(=O)Nc1cc2c(Nc3ccc(F)c(Cl)c3)ncnc2cc1OCCCN1CCOCC1` [GW781483], the “%Inh” value in test [1] was found to be 0%; in [2], 47%; in [3], 4%; in test [4] it was 18%; in test [5], 0%; in test [6], 0%. Besides, the “%Inh” value is recorded as 47% in test [7]; 0% in test [8]; 82% in [9]; 25% in test [10]; 21% in test [11]; 29% in test [12]. Besides, the “%Inh” value in test [13] turned out to be 0%; in test [14], 17%; in test [15], 14%; in [16] it was 0%; in test [17], 6%; in test [18], 0%. Besides, the “%Inh” value is given as 0% in [19] and 20% in test [20].

`Cl.Cl.NC[C@H](Cc1ccc(C(F)(F)F)cc1)NC(=O)c1cc(Br)c(-c2ccnc3[nH]ccc23)s1` [GSK1487252]: the “%Inh” value in test [1] is given as 13%; in [2], 86%; in test [3], 67%; in test [4], 74%; in test [5], 0%; in test [6], 0%. The “%Inh” value is reported as 2% in test [7]; 10% in test [8]; 0% in [9]; 3% in test [10]; 16% in test [11]; 0% in test [12]. Further, the “%Inh” value in [13] is reported as 5%; in test [14], 19%; in [15], 6%; in test [16] it was 34%; in [17], 0%; in test [18], 0%. Moreover, the “%Inh” value in test [19] and in test [20] was 0% in each case.

With `CC(C)Nc1cc(-c2ccc3c(N)n[nH]c3c2)nc(N)n1` [GSK2221681], the “%Inh” value turned out to be 0% in [1]; 0% in test [2]; 0% in [3]; 0% in test [4]; 13% in test [5]; 1% in test [6]. The “%Inh” value in test [7] is listed as 58%; in [8], 24%; in test [9] it was 0%; in [10] it was 0%; in [11], 8%; in test [12] it was 0%. Also, the “%Inh” value in test [13] is 76%; in [14] it was 22%; in test [15], 9%; in test [16], 4%; in [17] it was 0%; in test [18], 0%. Also, the “%Inh” value in test [19] was 8%; in test [20], 0%.

For `CCN(CC)CCCCNc1ncc2cc(-c3c(Cl)cccc3Cl)c(NC(=O)NC(C)(C)C)nc2n1`, the “%Inh” value in [1] is 91.5%; in [2] it was 90%; in test [3] it was 55%; in [4], 45%; in test [5] it was 0%; in [6] it was 0%. The “%Inh” value in test [7] was 0%; in [8], 2%; in test [9], 47%; in [10] it was 7%; in [11], 0%; in [12] it was 8%. For the same compound, the “%Inh” value in test [13] amounted to 0%; in test [14] it was 29%; in [15] it was 0%; in test [16], 90.4%; in test [17], 12%; in test [18] it was 0%. Moreover, the “%Inh” value in test [19] and in test [20] was 3% throughout.

For `Cc1ccc(-n2nc(C(C)(C)C)cc2NC(=O)Nc2ccc(OCCN3CCOCC3)c3ccccc23)cc1` [GW839464], the “%Inh” value in [1] is given as 0%; in [2], 32%; in [3] it was 70%; in test [5], 0%; in test [6], 10%; in [7], 0%. Further, the “%Inh” value worked out at 31% in test [8]; 13% in test [9]; 0% in test [10]; 0% in test [11]; 37% in test [12]; 0% in test [13]. The “%Inh” value in test [14] stood at 0%; in test [15], 0%; in test [16] it was 37%; in [17], 21%; in test [18] it was 0%; in test [19], 0%. Further, the “%Inh” value in [20] came out at 14%.

On to `Nc1nc(Nc2ccccc2)cc(-c2ccc3c(N)n[nH]c3c2)n1` [GSK2225749], for which the “%Inh” value in test [1] stood at 0%; in [2], 30%; in test [3], 0%; in [4] it was 0%; in test [5], 0%; in test [6], 2%. Besides, the “%Inh” value worked out at 24% in test [7]; 24% in test [8]; 0% in test [9]; 46% in [10]; 45% in test [11]; 0% in [12]. For the same compound, the “%Inh” value came out at 92.8% in test [13]; 62% in test [14]; 16% in test [15]; 5% in test [16]; 3% in test [17]; 0% in test [18]. Further, the “%Inh” value in [19] and in [20] was 0% throughout.

The values above are taken from article PMC5540273 (PLoS ONE, 2017).
